Results filed as inconclusive are left out. Active and inactive are the calls of the source. Unless noted, the call rests on the fitted dose curve; in most records, active means well fitted curve in the direction sought with a large enough effect in the repeat runs; inconclusive means weak or mixed curves; inactive means no such curve, though single readings can be large; an effect the other way counts as inactive or inconclusive.
How the values were obtained:
[1] = qHTS assay to identify small molecule antagonists of the estrogen related receptor (ERR) signaling pathway - cell viability counter screen (AID 1224818);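 further: series mostly up to about 46 µM; viability measured after 17.5 h of compound exposure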
Outline: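 Cytotoxicity counter screen: fluorescence from CellTiter-Fluor, added after 17.5 h compound exposure at 37 C and read 30 min later. ERR cell line seeded at 2,000 cells/well, preincubated 6 h before dosing.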

[2] = qHTS assay to identify small molecule antagonists of the estrogen related receptor (ERR) signaling pathway (AID 1224819;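 further: luminescence from an ERR-driven luciferase reporter measured with One-Glo reagent; series mostly up to about 46 µM; nearly all actives have a fitted effect of over 50% in size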)
Outline: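 LOPAC library screened for antagonism as reduced One-Glo luminescence in ERR reporter cells (2,000/well). Compounds were added after 6 h pre-incubation and left 18 h at 37C; reading followed a 30 min room-temperature reagent step.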

[3] = qHTS assay to identify small molecule agonists of the estrogen related receptor (ERR) signaling pathway (AID 1224820)
Outline: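 Following a 6 h settling period, 2,000 ERR cells per well receive DMSO-dissolved compounds by pin tool and incubate 18 h at 37 C; agonist activity is scored from One-Glo luminescence read 30 min post-addition.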

[4] = test system: estrogen-related receptor alpha (ERRalpha) with PGC-1alpha coactivator, human; assay: qHTS assay to identify small molecule antagonists of the estrogen related receptor signaling pathway with the pleiotropic PPARgamma coactivator (PGC) (AID 1224821; calls by dose curve;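 further: series mostly up to about 46 µM; lower luminescence signal means antagonism of PGC/ERR signalling; nearly all actives have a fitted effect of over 50% in size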)
Outline: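 Screening used NTP's PGC/ERR cells, dosed via pin tool with compound in DMSO alongside positive and negative controls. After 18 h at 37 C, One-Glo reagent sat 30 min at room temperature before luminescence detection.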

[5] = qHTS assay to identify small molecule agonists of the estrogen related receptor signaling pathway with the pleiotropic PPARgamma coactivator (PGC) (AID 1224823)
Outline: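 In this quantitative high-throughput screen, an 18 h, 37 C treatment of PGC/ERR cells with compounds in DMSO preceded a One-Glo luminescence read taken after 30 min at room temperature.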

Measured: Potency

OCc1cnc[nH]1
inactive: [1] | [2] | [3] | [4] | [5]

From PubChem BioAssay (Tox21)
